# Hit rate of the full screen: of about 330,000 compounds, about 1,000 (0.3%) were called active. Entries that show only a call come without a potency. Roughly 3% stayed inconclusive and do not appear here. Calls follow the shape of the dose curve; as a rule, active = well fitted inhibition curve with a large enough effect; inconclusive = small, poorly fitted or top-dose-only effect; inactive = no such curve, though single readings can be large or run the other way; tested in mouse RAW 264.7 cells. Many of the other results were omitted from the sample, so actives are more common in it than they were.
# Assay: qHTS for Inhibitors of Cell Surface uPA Generation; also: nearly all actives have a fitted effect of over 55% in size
# Settings: cell surface uPA generation assay; series mostly up to 38.3 µM
# Excerpt: The overall objective of this project is to perform a quantitative high throughput screen (qHTS) to identify novel compounds that inhibit the generation of cell surface urokinase activity. The urokinase plasminogen activator (uPA) is one of the two primary endogenous systems that mediate plasminogen activation into plasmin. Members of this system, including uPA and its receptor (uPAR), are overexpressed in several malignant tumors. This system plays a major role in adhesion, migration, invasion and metastasis of cancer cells. Small molecule inhibitors of the uPA system will serve as probes to understand the molecular mechanisms of the uPA cascade and better understanding the microenvironmental circumstances that facilitate the activation of plasminogen by uPA, and finally may provide novel candidate agents for anticancer drug therapy.
# […] […] Upon inhibition of the uPA activation cascade, the subsequent cell surface uPA activity-dependent translocation of LF into the cytoplasm is inhibited. ATP-Lite is used to measure intracellular ATP concentrations, which remain increased if LF entry into the cytoplasm is inhibited. This validation assay was performed using a small set of validation compounds.
# NIH Chemical Genomics Center [NCGC]
# NIH Molecular Libraries Probe Centers Network [MLPCN]
# Assay Submitter (PI): Thomas Bugge, National Institute of Dental and Craniofacial Research, NIH
# Cultured RAW 264.7 were dispensed into 1536-well clear bottom, white walled tissue culture plates at a density of 4000 cells/well and were incubated overnight (12-16 h) at 37 C in a 5% CO2 incubator. Serially diluted compounds in 23 nl DMSO were added to cells. […] Compound and reagent-treated plates were incubated for 24 h at 37 C in a 5% CO2 incubator. Perkin Elmer ATPlitetrade mark 1 step (3 ul) was then added to each well. Luminescence was detected using a Perkin Elmer ViewLuxtrade mark plate reader.
# 1.Dispensing RAW 264.7 cells into 1536-well, white walled tissue culture plates at a density of 4000 cells/well (4 uL).
# 2.Incubation at 37 C in a 5% CO2 incubator overnight.
# 3.Serially diluting compounds (1:5 serial dilution; 0.0024 uM to […] final concentration) in 23 nl DMSO.
# 5.Incubating the compound and reagent-treated plates for 24 hours at 37 C in a 5% CO2 incubator.
# 6.Adding ATP-Lite (3 ul).
# 7.Reading plates by ViewLux with an exposure length of 5 seconds.
# Potency is read from the fitted curve at half-maximal effect.
row,Structure (SMILES),Potency
1,CCOC(=O)C1(c2ccccc2)CCN(CC(O)c2ccc(NC(C)=O)cc2)CC1 (stereo not given),inactive
2,CC1(c2cccc([N+](=O)[O-])c2)CC(C)(C)N(C(=O)c2ccccc2)c2ccccc21 (stereo not given),inactive
3,CC1=CC(=Cc2sc3ccccc3[n+]2C)C=C(C)O1,5.01 µM (active)
4,CC1C(=O)OC2CCN3CC=C(COC(=O)C(C)(O)C1(C)O)C23 (stereo not given),inactive
5,CC(=O)OC1C2(CC3N4C(=O)C5(CO)SSC4(CC31O)C(=O)N5C)OC(C)C(C)(C)C2=O (stereo not given),inactive
6,CCOc1ccc(-c2cc(C)[n+](CCN(CC)CC)c(-c3ccc(OCC)cc3)c2)cc1,3.55 µM (active)
7,CC1CCCN1CCC(C(N)=O)(c1ccccc1)c1ccccc1 (stereo not given),inactive
8,CC12CCC3C(CCC4CC(=O)CCC43C)C1CC(=NO)C2=O (stereo not given),inactive
9,Cc1cc(C)c2c(c1)NP(=S)(c1ccccc1)N2 (stereo not given),inactive
10,C=C(C)C1(CCCC)C(=O)NC(=S)NC1=O,inactive
